Measurements published in ChEMBL document CHEMBL3988442, “University of Dundee, Small-Polar-MMV Screening Library” (2021).
Out of some 85,000 compounds screened, about 440 (0.52%) showed an effect of 50% or more. The sample as a whole holds a higher share of strong results than the screen did.

Assay: In vitro enzyme assay to detect hydrolysis of chlorophenol red-beta-D-[…] directly proportional to the number of Toxoplasma stably expressing beta-galactosidase
Type: functional, organism-based, Toxoplasma gondii
Parameters: scale not given: in the data most compounds retested in dose-response had high values

SMILES | Percent Effect (50 µM) [%] | Percent Effect (10 µM) [%]
COc1ccc(OCCc2nnc(NC(C)=O)s2)cc1 | – | -4.781
Cc1cc(F)cc(C(=O)N(C)C(C)CN)c1 (configuration not stated) | -5.582 | –
COC(=O)N1CCC(Nc2nnc(C(F)(F)F)s2)CC1 | 9.072 | –
COCCNc1nc(-c2ccc(O)cc2O)cs1 | 0.3364 | –
CCN1CC2(CC1=O)CN(Cc1ccco1)CCN(C(=O)C(C)C)C2.O=C(O)C(F)(F)F (configuration not stated) | – | -13.42
NC(CC1CCCC1)c1ccc(Oc2ccccc2)cc1 (configuration not stated) | – | 55.94
O=C(COc1ccc2c(c1)CCCC2=O)NCc1ccco1 | – | -0.7551
Cc1nc(N2CCN(C(=O)c3ccncc3)CC2)c2c(n1)c(C)nn2C | – | 77.24
COc1cc(CN)cc(Br)c1OC | 0.1756 | –
COc1c(CNC2(c3ccc(Cl)cc3)CCC2)c(C)nn1C | – | 7.233
Cc1cc(C)n(CC2CCCN2CCCS(N)(=O)=O)n1 (configuration not stated) | – | -7.895
Cc1cc(N2CCOC(CN(C)CC(N)=O)C2)ccn1 (configuration not stated) | 2.869 | –
COC(=O)c1ccc(CN2CCCC(CO)C2)cc1 (configuration not stated) | -14.35 | –
CCC(=O)N1CCN(c2ncnc3c(C)nn(C)c23)CC1 | – | 7.071
CCN(CC)S(=O)(=O)c1cc2c3c(c1)c(C)cc(=O)n3CCC2 | – | 17.21
Cc1cc(C(=O)N(C)Cc2cccs2)nc(N2CCCCC2)n1 | – | 73.87
Cc1noc(C)c1CN1CCCC(CS(C)(=O)=O)C1 (configuration not stated) | -9.047 | –
Oc1cc(C2CCCCN2Cc2cccs2)nc(-c2ccccn2)n1 (configuration not stated) | – | 91.06
CNC(=O)NC(=O)CCN1CCCC(C(F)(F)F)C1 (configuration not stated) | -7.84 | –
OC1(CNCCCn2cc(Cl)cn2)CCCNC1 (configuration not stated) | -11.83 | –
Cc1nc(-n2nc(-c3cccs3)cc2N)[nH]c(=O)c1C | – | 4.893
CCOC(CNC(=O)c1ccnn1C)c1ccccc1 (configuration not stated) | -0.4622 | –
CCCn1ccnc1CNC(=O)CCNS(C)(=O)=O | -5.274 | –
Cc1ccc(-c2cc(C(=O)NCCC3=CCCCC3)[nH]n2)o1 | – | 28.69
Cc1ccc(-n2ncc3c2CCCC3N)cc1C (configuration not stated) | – | 16.25

SMILES | Percent Effect (50 µM) [%] | Percent Effect (10 µM) [%]
COc1ccc(S(=O)(=O)N2CCN(C)CC2)c(C)c1C | 5.644 | –
Oc1cccc(-c2cc(C3CCN(Cc4cncnc4)C3)ccn2)c1 (configuration not stated) | – | 0.5564
Cn1nc(C(=O)N2CCOCC2)c(Br)c1C(F)(F)F | 24.28 | –
Cc1cc(C(=O)N2CCN(c3nc4c(C)cccc4s3)CC2)no1 | – | 11.62
CSCCC(=O)NC(C1CCNCC1)[C@H]1C[C@H](O)C1 (some centres not stated) | 2.303 | –
COc1ccc(NC(=O)Cn2nc(C)c(C(C)=O)c2C)cc1 | – | 89.45
CC(C)(NC(=O)c1ccc(-c2ccc(F)cc2)s1)C(N)=O | – | 16.31
Cc1cc(C(=O)Nc2cn(C)cc(Br)c2=O)[nH]n1 | -6.695 | –
COc1cc2cc(C(=O)NC(C)C(=O)O)n(C)c2c(OC)c1OC (configuration not stated) | – | 17.43
CNc1ncc2c(n1)CN(CCc1ccc(C)cc1)C2=O | – | -16.2
CC(NC(=O)C1CCNCC1)c1cccc(F)c1 (configuration not stated) | 17.33 | –
O=S(=O)(c1ccc2c(c1)OCCO2)N1CCc2ccccc2C1 | – | 3.262
COc1ccc(C(C)N(C)Cc2c(C(C)C)[nH]c3ncccc23)cc1 (configuration not stated) | – | -0.3537
CN(C)S(=O)(=O)NCC(O)c1cccc(C(F)(F)F)c1 (configuration not stated) | 2.973 | –
Cc1cnc(C(NC(=O)NCc2nc(C3CC3)no2)C2CC2)s1 (configuration not stated) | – | 2.41
C1CC(C2CCOC2)CCN1 (configuration not stated) | 0.8119 | –
CC1(C)CC(n2cccn2)C(C)(C)O1 (configuration not stated) | 95.21 | –
CCCOc1ccc(Cl)cc1NC(=O)NCCC(=O)N(C)C | – | 15.25
COc1ccccc1SC(C)C(=O)N1CCNC1=O (configuration not stated) | 15.55 | –
Cc1ccccc1-n1cnnc1SCCOCC1CCCO1 (configuration not stated) | – | -4.234
O[C@@H]1CN(c2nc3ccccc3o2)CC[C@H]1c1ccc2c(c1)OCO2 | – | 30.32
COc1ccc(CNC(=O)C2=NN(c3ccc(C)cc3)C(=O)CN2)cc1 | – | -0.9855
COc1ccc(C(=O)NCCCOC(C)c2ccccc2)c(OC)c1 (configuration not stated) | – | 61.13
CCn1nc(C)c(NC(=O)c2nnn(Cc3ccccc3)c2OC)c1C | – | 55.69
Cc1cc(C)n(CCC(=O)NC2C=CS(=O)(=O)C2)n1 (configuration not stated) | -3.643 | –

SMILES | Percent Effect (50 µM) [%] | Percent Effect (10 µM) [%]
CCCc1nc(N2CCC(C)CC2)c2c(n1)c(C)nn2CC | – | 25.59
Cc1cc(C)n(C2CN(CC(=O)N(C)Cc3ccc(C)o3)C2)n1 | – | 1.659
Cn1cc(Br)c(CO)n1 | 1.484 | –
Cc1cc(NC(=O)COC(=O)c2cccc(F)c2)[nH]n1 | 3.257 | –
CC(Sc1n[nH]c(-c2ccccn2)n1)C(=O)N(C)C (configuration not stated) | 2.084 | –
CCS(=O)(=O)N1CCC2(CC1)CN(c1cccnc1)C(=O)CO2.O=C(O)C(F)(F)F | – | -35.87
Cc1nnc2n1N=C(c1cccs1)CS2 | -17.29 | –
Cc1cc(=O)n2c3c(cc(S(=O)(=O)NC4CC4)cc13)CCC2 | – | 88.28
CC(C)COC1CCN(S(=O)(=O)N2CCCC2)CC1 | 99.18 | –
Cc1ccc(-c2cc(CNc3ncnc4c3CCNCC4)no2)cc1 | – | 59.71
CC(O)CN1CCN(Cc2cccc(C(=O)N3CCCCC3)c2)CC1 (configuration not stated) | – | 67.87
COCCC1CN(C(=O)c2ccc(C)c(F)c2)CCO1 (configuration not stated) | -2.005 | –
O=C(NC(C1CCNCC1)[C@H]1C[C@H](O)C1)C1CC=CC1 (some centres not stated) | -3.099 | –
CC(C)(C)c1cn2c(n1)C(CNCc1ccccn1)CCC2 (configuration not stated) | – | 84.2
CSC(C)C(=O)Nc1ccc(Cl)c(C(=O)N(C)C)c1 (configuration not stated) | 8.458 | –
CC(C)(CNC(=O)c1c[nH]nn1)c1cccc(F)c1 | -9.623 | –
O=S(=O)(CCN1CCC(CO)CC1)c1ccccc1 | -26.81 | –
COCC1CCN(Cc2ccc(NC(C)=O)cc2)C1 (configuration not stated) | -11.02 | –
CCNC(=O)c1cc2ccc(OC)cc2[nH]1 | -0.6946 | –
CC(Cc1ccco1)NS(=O)(=O)N1CCCCCC1 (configuration not stated) | – | -1.07
CC(C)NC(=O)C1CN(C(=O)Cc2ccccc2)CC12CCOCC2 (configuration not stated) | – | 0.09588
CN1Cc2cc(O)ccc2C1=O | 4.771 | –
Cl.NC(CC1CCCC1)c1ccccc1 (configuration not stated) | – | -47.66
CCc1ccccc1-n1c(CNC)n[nH]c1=O | 9.34 | –
O=C(NCCO)c1nnsc1-c1ccc(Cl)cc1 | -1.39 | –

SMILES | Percent Effect (50 µM) [%] | Percent Effect (10 µM) [%]
CCc1ccc(-c2cc(C(F)(F)F)nc(N3CCC(N)CC3)n2)cc1 | – | 99.66
CCc1nc(Nc2ccc(C(=O)NC)cc2)c2c(n1)c(C)nn2CC | – | 64.18
CN(C)CC1CN(Cc2nc(-c3cccnc3)no2)CCO1 (configuration not stated) | – | 12.35
Cc1nc(-n2nc(C3CC3)cc2NC(=O)C(C)C)[nH]c(=O)c1C | – | 79.17
Cc1ccc(Oc2cc(F)ccc2O[C@@H]2CCC[C@@H](N)[C@H]2O)cc1 | – | 82.52
CN(C)S(=O)(=O)CCNC1CCCNC1 (configuration not stated) | 23.13 | –
CCn1c(NCc2ccco2)nc2c(C)nn(C)c2c1=O | – | 8.368
CCS(=O)(=O)NCCNCc1ccc(Cl)cc1F | -9.661 | –
Cn1cncc1C(N)CO (configuration not stated) | -9.765 | –
CN(C)CCCNCCC(c1ccccc1)C1CCOC(C)(C)C1.O=C(O)C(=O)O (configuration not stated) | – | 13.16
CCC(=O)NC(C)(C#N)C(C)C (configuration not stated) | 2.056 | –
CCC(OC)C(=O)N1CC(Oc2ccccc2F)C1 (configuration not stated) | -7.864 | –
N#CC1CCN(C(=O)c2ccc(SCCO)cc2)CC1 | -14.8 | –
Cc1[nH]c2ccccc2c1-c1ccnc(N[C@H](CO)CC(C)C)n1 | – | 53.1
COCc1nc(C2CCN(S(C)(=O)=O)C2)no1 (configuration not stated) | -61 | –
COc1c(C(=O)NCc2cnn(C)c2C)nnn1Cc1ccccc1 | – | 65.52
CCCn1ncc(-c2ccnc(NC3CCCc4ccccc43)n2)c1C (configuration not stated) | – | 4.434
O=C(O)C(F)(F)F.O=C1COC2(CCN(S(=O)(=O)C3CC3)CC2)CN1c1cccnc1 | – | 59.25
COc1c(CNC2CCOc3ccccc32)c(C(C)C)nn1C (configuration not stated) | – | 0.6462
CC(C)NC(=O)NCCn1cnc(C2CCCC2)cc1=O | – | 7.593
CCN(Cc1nonc1C)C(=O)Cn1nc(C(F)(F)F)cc1C1CC1 | – | 53.8
COc1cc2cc(C(=O)NCC(=O)O)n(C)c2c(OC)c1OC | – | 74.68
c1cc(-c2cnccn2)cc(-c2ccn(CCN3CCCCC3)n2)c1 | – | -6.783
O=C(NC1=NCCS1)c1cc2cc(F)ccc2s1 | -6.521 | –
CCN1CC2(CC1=O)CN(Cc1cnn(C)c1)CCN(C(=O)C(C)C)C2.O=C(O)C(F)(F)F (configuration not stated) | – | -2.705

SMILES | Percent Effect (50 µM) [%] | Percent Effect (10 µM) [%]
Cc1noc(CCCNC(=O)CNC(=O)c2cc3ccccc3[nH]2)n1 | – | 4.234
CCCOc1ccc2ccccc2c1CN1CC[C@@]2(O)CCNC[C@H]2C1 | – | 3.549
CC(C)n1ccc(CN2C(=O)CC(C)(C)C2=O)n1 | 66.84 | –
CCC(CC)C(=O)N1C[C@@H](CO)[C@H](N(C)C)C1 | 16.3 | –
CN1CCCCC1CCC(=O)NCCc1ccncc1 (configuration not stated) | 15.39 | –
CCCNC(=O)CCNC(=O)Nc1cc(C)cc(C)n1 | 12.25 | –
COCCNC(=O)Nc1cc(Cl)ccc1OC | 51.47 | –
CC(CC(=O)NCCCS(N)(=O)=O)c1cccc(F)c1 (configuration not stated) | 3.903 | –
Cc1cn(-c2ccc(C#N)cc2)nc1N | -9.418 | –
CO[C@H]1[C@@H]2CC[C@H]1CN(c1nc(C)nc3sccc13)C2 | – | 8.834
Cn1cc(NC(=O)CSc2nccn2C)cn1 | 23.13 | –
CN1C(=O)[C@H]2CN(Cc3cccc(Cl)c3F)C[C@H]2C1=O | -8.035 | –
Cc1nn(C)cc1C(=O)N1CCOC2(CCCC2)C1 | 5.531 | –
c1ccc(-c2noc(CN3CCOC(Cn4cccn4)C3)n2)nc1 (configuration not stated) | – | 4.093
CC(=O)c1ccc(Br)o1 | 1.756 | –
CCc1nccn1CCCNC(=O)Cc1nonc1C | 3.782 | –
CC(C)NC(=O)Nc1nc2c(s1)CN(C(=O)NCc1cccs1)CC2 | – | 56.34
COc1ccc(F)c(F)c1C(=O)N1CCC(CN)C1 (configuration not stated) | -13.62 | –
CNc1ncc2c(n1)CN(c1cccc(OC)c1)C2=O | – | 69.02
CC(C)n1cnnc1CN1CCN(c2nc[nH]n2)CC1 | 14.64 | –
COc1cc(Br)c(CN)cc1OC | 44.43 | –
CCCOc1ccc(Cl)cc1CNc1ncnc2oc(C)nc12 | – | 57.15
